# Reference: PubChem BioAssay
# Target: Epidermal growth factor receptor (Homo sapiens) (UniProt P00533)
# Assay: EGFR binders on small-molecule microarrays, primary screen, biochemical, small-molecule microarray, 635 nm fluorescence (AID 1104);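 note: score merges 667 nm emission intensity with spot signal to noise over triplicate slides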
# Settings: EGFR binding, higher = more signal
# Chain of Epidermal growth factor receptor (Homo sapiens) (P00533 whole entry, looked up): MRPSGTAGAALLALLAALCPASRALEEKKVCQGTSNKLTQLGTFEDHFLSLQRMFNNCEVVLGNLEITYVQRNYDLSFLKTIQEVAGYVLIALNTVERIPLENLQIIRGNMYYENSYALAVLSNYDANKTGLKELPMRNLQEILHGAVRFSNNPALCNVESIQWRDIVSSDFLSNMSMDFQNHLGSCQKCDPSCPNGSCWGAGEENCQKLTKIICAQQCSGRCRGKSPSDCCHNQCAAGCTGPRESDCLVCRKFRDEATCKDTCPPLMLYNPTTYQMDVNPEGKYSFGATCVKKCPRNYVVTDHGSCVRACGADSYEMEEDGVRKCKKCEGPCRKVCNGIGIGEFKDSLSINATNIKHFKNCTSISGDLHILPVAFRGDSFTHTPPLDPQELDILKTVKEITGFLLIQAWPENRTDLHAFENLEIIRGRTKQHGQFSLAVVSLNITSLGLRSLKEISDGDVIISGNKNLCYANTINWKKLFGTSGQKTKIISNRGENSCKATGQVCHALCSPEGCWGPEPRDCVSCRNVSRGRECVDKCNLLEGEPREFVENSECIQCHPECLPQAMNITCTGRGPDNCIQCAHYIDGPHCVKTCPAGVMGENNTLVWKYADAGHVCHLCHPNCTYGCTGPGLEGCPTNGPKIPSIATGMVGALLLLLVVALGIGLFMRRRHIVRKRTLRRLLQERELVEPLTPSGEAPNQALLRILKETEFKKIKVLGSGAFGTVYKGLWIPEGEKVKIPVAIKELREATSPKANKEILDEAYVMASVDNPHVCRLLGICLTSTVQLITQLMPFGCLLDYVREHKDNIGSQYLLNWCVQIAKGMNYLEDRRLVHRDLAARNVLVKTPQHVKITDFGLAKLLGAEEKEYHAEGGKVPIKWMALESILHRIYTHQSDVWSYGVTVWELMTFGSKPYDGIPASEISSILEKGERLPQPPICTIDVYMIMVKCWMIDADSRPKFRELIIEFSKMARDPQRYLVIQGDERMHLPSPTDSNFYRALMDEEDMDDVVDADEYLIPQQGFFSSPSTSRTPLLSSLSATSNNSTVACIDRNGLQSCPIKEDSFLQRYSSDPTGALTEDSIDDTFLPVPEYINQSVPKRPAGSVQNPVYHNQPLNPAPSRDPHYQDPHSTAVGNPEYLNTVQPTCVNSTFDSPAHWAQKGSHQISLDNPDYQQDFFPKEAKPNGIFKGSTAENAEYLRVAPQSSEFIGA
row,SMILES,composite z-score
1,CCOC(=O)[C@H]1C/C=C/C[C@H](C(=O)OCC)C(=O)O[C@H]2[C@@H](OC)O[C@H](CO)[C@@H](OC(=O)Nc3ccc(OC)cc3)[C@@H]2OC1=O,0.368
2,COC(=O)C(CC#Cc1ccc2c(c1)[C@]1(C(=O)N2)[C@H](C(=O)O)[C@H]2C(=O)O[C@H](c3ccccc3)[C@H](c3ccccc3)N2[C@@H]1c1ccccc1OCCO)C(=O)OC,0.384
3,C=CCC(OC(C)=O)[C@@H]1[C@@H](N(Cc2cc3ccccc3o2)C(=O)c2ccc(C)cc2)c2cc(OCCCO)ccc2N1C(=O)Cc1ccc2ccccc2c1 (stereo partly drawn),-0.0197
4,Cc1ccc(S[C@]2(C(=O)NC3CC3)CC(=O)N(Cc3ccccc3Cl)[C@@H]2c2ccc(CO)cc2I)cc1,-0.172
5,C=CCOC(=O)[C@@H]1[C@H]2C(=O)O[C@H](c3ccccc3)[C@H](c3ccccc3)N2[C@H](c2ccc(OCCOC(=O)[C@H]3C[C@H]4C(=O)N[C@@H](CCCCN(C)C)C(=O)N4[C@H]3c3cccc(OCCO)c3)cc2)[C@@]12C(=O)Nc1ccc(I)cc12,0.605
6,O=C1NC(=O)C2C1C=CC(C(O)c1ccc(Br)cc1)N2Nc1ccccn1 (stereo not drawn),0.12
7,O=C1NC(=O)C2C1C=CC(C(O)c1c(F)cccc1Cl)N2Nc1ccccn1 (stereo not drawn),0.409
8,[N-]=[N+]=Nc1ccccc1[C@H]1OC(c2ccc(OCCCO)cc2)=N[C@@]1(CCS(=O)(=O)c1ccccc1)C(=O)N1CCCCC1,0.0374
